# Columns and labels:
# [1] = system: Proto-oncogene tyrosine-protein kinase receptor Ret (Homo sapiens), P07949 [Y791F]; settings: at 1 µM
# [2] = molecular target: Macrophage-stimulating protein receptor (Homo sapiens) (UniProt Q04912); settings: at 0.1 µM
# [3] = molecular target: Macrophage-stimulating protein receptor (Homo sapiens) (UniProt Q04912); settings: at 1 µM
# [4] = molecular target: Proto-oncogene tyrosine-protein kinase ROS (Homo sapiens) (UniProt P08922); settings: at 0.1 µM
# [5] = molecular target: Proto-oncogene tyrosine-protein kinase ROS (Homo sapiens) (UniProt P08922); settings: at 1 µM
# [6] = molecular target: Proto-oncogene tyrosine-protein kinase Src (Homo sapiens) (UniProt P12931); settings: at 0.1 µM
# [7] = molecular target: Proto-oncogene tyrosine-protein kinase Src (Homo sapiens) (UniProt P12931); settings: at 1 µM
# [8] = molecular target: Tyrosine-protein kinase Srms (Homo sapiens) (UniProt Q9H3Y6); settings: at 0.1 µM
# [9] = molecular target: Tyrosine-protein kinase Srms (Homo sapiens) (UniProt Q9H3Y6); settings: at 1 µM
# [10] = molecular target: Tyrosine-protein kinase SYK (Homo sapiens) (UniProt P43405); settings: at 0.1 µM
# [11] = molecular target: Tyrosine-protein kinase SYK (Homo sapiens) (UniProt P43405); settings: at 1 µM
# [12] = molecular target: T1, Tyrosine-protein kinase Tec (Homo sapiens) (UniProt P42680); settings: at 0.1 µM
# T1 sequence (whole entry): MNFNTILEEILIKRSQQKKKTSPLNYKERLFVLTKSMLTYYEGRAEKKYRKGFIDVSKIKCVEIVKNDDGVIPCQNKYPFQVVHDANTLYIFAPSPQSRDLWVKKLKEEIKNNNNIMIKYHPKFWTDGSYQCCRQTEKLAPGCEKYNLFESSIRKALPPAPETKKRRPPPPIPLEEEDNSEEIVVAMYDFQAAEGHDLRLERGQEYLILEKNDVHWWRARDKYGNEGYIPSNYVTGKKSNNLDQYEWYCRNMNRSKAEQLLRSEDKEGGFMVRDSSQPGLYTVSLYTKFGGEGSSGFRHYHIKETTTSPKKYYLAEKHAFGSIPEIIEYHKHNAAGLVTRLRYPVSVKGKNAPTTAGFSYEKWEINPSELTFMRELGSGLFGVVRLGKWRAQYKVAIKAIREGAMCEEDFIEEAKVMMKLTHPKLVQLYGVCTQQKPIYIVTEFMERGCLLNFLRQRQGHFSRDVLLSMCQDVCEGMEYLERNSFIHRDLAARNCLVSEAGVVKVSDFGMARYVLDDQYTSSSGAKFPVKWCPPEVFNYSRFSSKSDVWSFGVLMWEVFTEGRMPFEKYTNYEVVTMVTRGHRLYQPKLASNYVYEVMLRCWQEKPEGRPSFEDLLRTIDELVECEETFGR
# [13] = molecular target: T1, Tyrosine-protein kinase Tec (Homo sapiens); settings: at 1 µM
# [14] = molecular target: Angiopoietin-1 receptor (Homo sapiens) (UniProt Q02763); settings: at 0.1 µM
# [15] = molecular target: Angiopoietin-1 receptor (Homo sapiens) (UniProt Q02763); settings: at 1 µM
# [16] = molecular target: T2, Non-receptor tyrosine-protein kinase TNK1 (Homo sapiens) (UniProt Q13470); settings: at 0.1 µM
# T2 sequence (whole entry): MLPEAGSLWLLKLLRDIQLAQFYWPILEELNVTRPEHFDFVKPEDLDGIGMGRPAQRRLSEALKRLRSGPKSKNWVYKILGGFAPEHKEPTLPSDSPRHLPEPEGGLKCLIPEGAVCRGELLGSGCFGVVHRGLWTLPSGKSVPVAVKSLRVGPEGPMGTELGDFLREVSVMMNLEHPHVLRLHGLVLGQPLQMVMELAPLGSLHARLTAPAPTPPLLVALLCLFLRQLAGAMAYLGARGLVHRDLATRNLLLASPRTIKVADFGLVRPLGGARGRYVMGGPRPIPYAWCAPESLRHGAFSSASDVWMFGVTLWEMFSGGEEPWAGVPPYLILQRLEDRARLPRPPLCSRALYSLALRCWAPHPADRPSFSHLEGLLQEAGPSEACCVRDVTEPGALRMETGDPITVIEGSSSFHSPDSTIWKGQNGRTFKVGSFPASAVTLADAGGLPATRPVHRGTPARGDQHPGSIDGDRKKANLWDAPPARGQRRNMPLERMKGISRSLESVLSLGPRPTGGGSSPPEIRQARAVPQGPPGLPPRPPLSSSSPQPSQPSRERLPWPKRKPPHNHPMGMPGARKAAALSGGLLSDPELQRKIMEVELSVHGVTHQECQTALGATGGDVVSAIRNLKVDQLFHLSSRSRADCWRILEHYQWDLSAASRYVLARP
# [17] = molecular target: T2, Non-receptor tyrosine-protein kinase TNK1 (Homo sapiens); settings: at 1 µM
# [18] = molecular target: Activated CDC42 kinase 1 (Homo sapiens) (UniProt Q07912); settings: at 0.1 µM
# [19] = molecular target: Activated CDC42 kinase 1 (Homo sapiens) (UniProt Q07912); settings: at 1 µM
# [20] = molecular target: High affinity nerve growth factor receptor (Homo sapiens) (UniProt P04629); settings: at 0.1 µM;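 note: each value is a mean of replicate percent inhibition readings against TRKA kinase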
# Chain of Proto-oncogene tyrosine-protein kinase ROS (Homo sapiens) (P08922 whole entry): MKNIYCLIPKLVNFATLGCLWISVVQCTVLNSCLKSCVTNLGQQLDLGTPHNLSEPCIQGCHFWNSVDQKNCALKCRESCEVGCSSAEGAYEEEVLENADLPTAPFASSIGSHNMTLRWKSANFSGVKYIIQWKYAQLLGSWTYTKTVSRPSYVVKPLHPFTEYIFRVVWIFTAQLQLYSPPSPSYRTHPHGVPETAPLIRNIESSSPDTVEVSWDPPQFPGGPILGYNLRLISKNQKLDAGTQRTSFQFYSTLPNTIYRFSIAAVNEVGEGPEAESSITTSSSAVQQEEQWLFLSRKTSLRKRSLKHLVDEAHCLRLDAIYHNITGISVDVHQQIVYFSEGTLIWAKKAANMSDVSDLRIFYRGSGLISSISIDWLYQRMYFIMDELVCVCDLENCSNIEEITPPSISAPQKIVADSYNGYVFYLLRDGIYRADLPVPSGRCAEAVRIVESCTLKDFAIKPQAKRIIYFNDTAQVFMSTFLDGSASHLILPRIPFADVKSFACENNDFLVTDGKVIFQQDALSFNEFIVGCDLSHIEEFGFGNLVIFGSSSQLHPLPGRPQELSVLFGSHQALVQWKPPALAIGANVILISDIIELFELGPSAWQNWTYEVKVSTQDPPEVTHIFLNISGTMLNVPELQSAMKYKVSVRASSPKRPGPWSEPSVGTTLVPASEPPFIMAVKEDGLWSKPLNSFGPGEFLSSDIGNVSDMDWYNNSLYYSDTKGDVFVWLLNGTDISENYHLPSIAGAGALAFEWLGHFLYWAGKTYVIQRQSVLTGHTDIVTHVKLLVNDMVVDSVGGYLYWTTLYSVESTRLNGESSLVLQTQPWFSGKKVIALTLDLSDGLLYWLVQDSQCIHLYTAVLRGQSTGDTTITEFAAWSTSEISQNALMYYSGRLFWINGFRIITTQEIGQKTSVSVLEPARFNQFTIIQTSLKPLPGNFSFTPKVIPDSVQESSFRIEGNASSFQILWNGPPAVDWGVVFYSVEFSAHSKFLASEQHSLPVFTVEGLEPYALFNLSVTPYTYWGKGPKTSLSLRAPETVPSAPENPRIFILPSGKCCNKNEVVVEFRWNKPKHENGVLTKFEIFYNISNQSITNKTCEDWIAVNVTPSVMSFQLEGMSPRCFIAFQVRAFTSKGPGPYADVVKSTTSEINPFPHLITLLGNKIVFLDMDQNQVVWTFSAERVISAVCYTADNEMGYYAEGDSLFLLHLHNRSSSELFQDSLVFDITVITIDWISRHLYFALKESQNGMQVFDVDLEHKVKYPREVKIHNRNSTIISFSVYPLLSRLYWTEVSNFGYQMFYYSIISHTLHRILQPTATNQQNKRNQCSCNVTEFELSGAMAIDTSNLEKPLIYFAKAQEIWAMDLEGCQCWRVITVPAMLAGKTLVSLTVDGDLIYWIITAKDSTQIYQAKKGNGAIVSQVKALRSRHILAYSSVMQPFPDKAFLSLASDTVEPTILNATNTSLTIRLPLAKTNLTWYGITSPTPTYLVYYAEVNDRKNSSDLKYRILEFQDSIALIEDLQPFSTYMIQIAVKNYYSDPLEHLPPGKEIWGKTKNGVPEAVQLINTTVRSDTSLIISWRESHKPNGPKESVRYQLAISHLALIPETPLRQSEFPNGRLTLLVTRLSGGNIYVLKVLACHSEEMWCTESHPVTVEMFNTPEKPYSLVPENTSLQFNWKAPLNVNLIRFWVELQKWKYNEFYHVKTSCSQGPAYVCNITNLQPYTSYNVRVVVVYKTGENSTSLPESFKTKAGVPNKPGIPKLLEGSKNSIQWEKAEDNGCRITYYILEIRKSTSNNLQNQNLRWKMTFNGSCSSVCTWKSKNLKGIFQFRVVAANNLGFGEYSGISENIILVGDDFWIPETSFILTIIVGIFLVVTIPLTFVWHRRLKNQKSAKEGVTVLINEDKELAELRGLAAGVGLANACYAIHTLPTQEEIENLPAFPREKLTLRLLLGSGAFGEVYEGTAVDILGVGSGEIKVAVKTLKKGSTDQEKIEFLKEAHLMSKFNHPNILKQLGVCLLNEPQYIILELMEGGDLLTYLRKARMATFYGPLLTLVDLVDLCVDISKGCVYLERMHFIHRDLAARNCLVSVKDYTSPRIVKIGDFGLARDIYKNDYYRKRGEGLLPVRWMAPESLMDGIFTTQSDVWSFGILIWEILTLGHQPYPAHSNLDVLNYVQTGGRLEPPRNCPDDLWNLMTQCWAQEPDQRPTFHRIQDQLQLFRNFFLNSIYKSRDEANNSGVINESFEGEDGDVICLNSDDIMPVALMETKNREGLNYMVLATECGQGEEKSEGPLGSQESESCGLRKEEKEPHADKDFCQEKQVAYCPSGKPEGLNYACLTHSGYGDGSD
# Chain of Macrophage-stimulating protein receptor (Homo sapiens) (Q04912 25-304 limits assumed): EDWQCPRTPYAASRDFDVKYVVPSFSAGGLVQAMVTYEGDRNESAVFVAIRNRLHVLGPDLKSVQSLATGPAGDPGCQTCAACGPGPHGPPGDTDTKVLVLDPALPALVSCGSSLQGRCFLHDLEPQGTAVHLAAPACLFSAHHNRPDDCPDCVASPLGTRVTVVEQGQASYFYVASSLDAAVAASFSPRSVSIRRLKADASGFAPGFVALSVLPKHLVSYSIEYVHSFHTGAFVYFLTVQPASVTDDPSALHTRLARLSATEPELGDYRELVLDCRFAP
# Chain of Macrophage-stimulating protein receptor (Homo sapiens) (Q04912 310-1400 limits assumed): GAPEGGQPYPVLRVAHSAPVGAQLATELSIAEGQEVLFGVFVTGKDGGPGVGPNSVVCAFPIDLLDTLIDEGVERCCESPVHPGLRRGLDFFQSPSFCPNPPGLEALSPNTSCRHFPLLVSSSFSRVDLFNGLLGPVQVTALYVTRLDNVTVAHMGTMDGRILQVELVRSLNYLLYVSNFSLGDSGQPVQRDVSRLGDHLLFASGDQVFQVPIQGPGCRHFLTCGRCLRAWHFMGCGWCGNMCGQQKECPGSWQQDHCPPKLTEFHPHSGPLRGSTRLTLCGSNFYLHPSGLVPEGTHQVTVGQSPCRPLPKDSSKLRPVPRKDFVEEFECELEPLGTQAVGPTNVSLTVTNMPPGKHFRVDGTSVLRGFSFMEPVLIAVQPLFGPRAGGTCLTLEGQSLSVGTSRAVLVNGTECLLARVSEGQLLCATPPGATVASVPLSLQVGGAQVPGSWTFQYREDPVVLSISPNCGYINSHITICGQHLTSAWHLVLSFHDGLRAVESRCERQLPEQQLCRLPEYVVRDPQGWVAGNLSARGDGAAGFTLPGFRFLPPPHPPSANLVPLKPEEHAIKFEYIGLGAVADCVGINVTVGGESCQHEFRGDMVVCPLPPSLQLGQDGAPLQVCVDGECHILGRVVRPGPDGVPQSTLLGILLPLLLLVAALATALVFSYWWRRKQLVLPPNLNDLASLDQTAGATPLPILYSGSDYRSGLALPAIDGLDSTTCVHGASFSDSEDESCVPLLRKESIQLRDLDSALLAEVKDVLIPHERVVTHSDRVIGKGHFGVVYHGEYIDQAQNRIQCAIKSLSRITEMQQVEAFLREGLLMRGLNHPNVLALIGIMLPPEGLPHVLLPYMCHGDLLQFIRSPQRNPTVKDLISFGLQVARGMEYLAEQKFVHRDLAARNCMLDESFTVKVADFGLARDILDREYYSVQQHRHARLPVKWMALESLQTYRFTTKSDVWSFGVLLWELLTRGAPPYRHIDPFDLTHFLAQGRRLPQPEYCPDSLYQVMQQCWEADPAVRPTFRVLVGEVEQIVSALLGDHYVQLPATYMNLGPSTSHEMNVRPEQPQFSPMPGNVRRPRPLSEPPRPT
# Chain of Proto-oncogene tyrosine-protein kinase receptor Ret (Homo sapiens), P07949 [Y791F] (P07949 whole entry Y791F): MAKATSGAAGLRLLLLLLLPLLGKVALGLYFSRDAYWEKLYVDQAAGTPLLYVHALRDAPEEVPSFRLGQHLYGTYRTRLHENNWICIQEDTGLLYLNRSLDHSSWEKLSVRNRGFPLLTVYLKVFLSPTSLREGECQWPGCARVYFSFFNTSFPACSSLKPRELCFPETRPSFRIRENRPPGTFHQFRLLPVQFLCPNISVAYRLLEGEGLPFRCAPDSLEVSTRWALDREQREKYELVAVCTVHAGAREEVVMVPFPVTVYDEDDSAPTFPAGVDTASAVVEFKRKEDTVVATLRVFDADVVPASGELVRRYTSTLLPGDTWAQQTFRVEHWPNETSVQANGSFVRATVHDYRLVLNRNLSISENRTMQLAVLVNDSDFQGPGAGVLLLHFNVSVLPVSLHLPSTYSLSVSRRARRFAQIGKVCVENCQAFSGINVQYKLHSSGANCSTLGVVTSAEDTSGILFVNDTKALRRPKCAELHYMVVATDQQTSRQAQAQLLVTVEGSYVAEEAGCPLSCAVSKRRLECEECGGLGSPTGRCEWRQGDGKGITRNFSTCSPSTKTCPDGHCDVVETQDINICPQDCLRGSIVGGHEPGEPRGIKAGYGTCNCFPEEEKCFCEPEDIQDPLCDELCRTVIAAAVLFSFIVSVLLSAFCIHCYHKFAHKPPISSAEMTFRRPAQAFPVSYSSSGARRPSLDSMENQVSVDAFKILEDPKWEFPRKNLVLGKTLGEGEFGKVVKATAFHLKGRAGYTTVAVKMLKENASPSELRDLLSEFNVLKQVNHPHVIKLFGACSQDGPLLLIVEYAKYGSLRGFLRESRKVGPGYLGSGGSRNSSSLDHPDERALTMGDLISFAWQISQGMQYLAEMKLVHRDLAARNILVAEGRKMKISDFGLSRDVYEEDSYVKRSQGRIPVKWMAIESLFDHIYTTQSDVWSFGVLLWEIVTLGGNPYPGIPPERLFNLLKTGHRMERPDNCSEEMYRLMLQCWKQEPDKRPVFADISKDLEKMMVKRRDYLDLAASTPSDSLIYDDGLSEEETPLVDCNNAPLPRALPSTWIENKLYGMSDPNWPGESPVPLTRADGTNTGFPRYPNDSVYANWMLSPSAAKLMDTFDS
SMILES,inhibition [1] [%],inhibition [2] [%],inhibition [3] [%],inhibition [4] [%],inhibition [5] [%],inhibition [6] [%],inhibition [7] [%],inhibition [8] [%],inhibition [9] [%],inhibition [10] [%],inhibition [11] [%],inhibition [12] [%],inhibition [13] [%],inhibition [14] [%],inhibition [15] [%],inhibition [16] [%],inhibition [17] [%],inhibition [18] [%],inhibition [19] [%],inhibition [20] [%]
NS(=O)(=O)c1ccc(Nc2cc(-c3ccc(O)c(F)c3)n[nH]2)cc1,55.5,-1.82,10.5,0.96,3.04,-0.44,8.59,-1.1,1.72,3.87,-1.99,-1.66,0.4,2.97,21.7,-4.31,24.3,-1.31,-1.02,5.68
Cc1nnc(-c2ccc(C)c(-c3ccc(C(=O)NCc4ccc(Cl)cc4)cc3)c2)o1,7.75,1.1,2.52,4.75,7.75,-1.25,7.15,-2.08,-0.92,-5.79,-1,0.01,0.03,4.45,6.89,0.68,5.31,0.65,0.3,2.65
COc1cc(Nc2ncc3c(C)nc(-c4cccc(C(F)(F)F)c4)n3n2)cc(OC)c1OC,31.8,-0.28,6.04,6.64,10.5,22.6,74.4,1.58,0.29,-1.19,-2.22,3.55,16.9,2.15,6.29,15.2,48.8,0.75,3.69,2.69
O=C(Nc1n[nH]c2cc(-c3ccccc3)ccc12)C1CC1,10.6,3.18,5.31,6.26,7.64,0.33,10.7,-0.84,3.11,-3.33,1.22,7.27,16.4,1.86,3.48,3.15,7.79,0.74,3.97,2.59
CN(C)c1ccc2c(c1)/C(=C/Nc1ccc(S(N)(=O)=O)cc1)C(=O)N2,47,-0.09,7.23,4.66,8.86,-4.52,27.4,1.2,3.48,–,0.31,1.4,2.35,1.03,5.59,0.71,5.7,0.14,1.79,6.93
Cc1ccc(C(=O)NC(C)C)cc1-c1ccc(C(=O)NCC2CC2)cc1,-0.37,-4.49,0.06,-1.39,0.55,-4.72,-6.71,-2.42,2.24,-0.72,-0.36,-2.75,-2.37,-0.76,-0.28,-4.74,-5.58,-0.81,0.35,-0.37
Fc1ccc(-c2c(-c3ccncc3)nc3n2CCS3)cc1,7.69,7.82,5.85,2.1,8.26,-3.16,9.68,–,0.79,0.99,1.49,-1.67,-0.75,2.27,4.78,0.74,2.59,0.57,1.01,3.03
COc1cc(Nc2ncc(-c3ccccc3)o2)cc(OC)c1OC,16.2,-0.55,3.47,2.53,15.8,19.7,72.4,-1.26,3.83,-0.67,-1.68,-2.02,4.55,0.66,5.14,4.15,28.4,0,0.48,3.35
FC(F)(F)c1cccc(Nc2nccc(-c3cnn4nc(-c5ccccc5)ccc34)n2)c1,9,3.97,1.8,0.97,9.02,5.04,8.31,-0.79,-0.77,-0.05,-6.97,-0.76,4.7,0.12,4.87,1.51,8.59,0.76,1.15,-0.16
c1ccc(Oc2ccc(Nc3ncc(-c4ccccc4)o3)cc2)cc1,6.74,4.82,2.2,4.48,5.71,-4.51,3.93,0.57,1.29,-7.24,2.28,2.6,2.98,0.12,1.44,0.99,3.43,0.99,2.91,1.43
NC(=O)Cc1ccccc1Oc1nccc(-c2c(-c3ccc(F)cc3)ncn2C2CCNCC2)n1,4.66,-4.83,4.24,6.52,7.32,1.88,5.52,-1.62,-0.3,-2.13,-0.38,4.14,4.45,3.62,4.3,-0.61,-3.16,1.43,2.74,-0.18

# — ChEMBL document CHEMBL1961873, “Compounds: GSK PKIS; Assays: Nanosyn kinase panel” (2012)
